In PubChem BioAssay (NCI):
Compounds without any hit were thinned out: in the full panel of roughly 83,000, 20% have a hit.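 Interpretation: 100, growth as untreated; towards 0, rising growth inhibition; 0, no net growth; 0 to -100, cell death. Compounds scoring below 10 were considered active.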 A number with no mark means an inactive call. Activity calls are given as the source filed them.

What was measured:
Experiment in all cases: NCI-60 one-dose screen, 48 h (100 = growth as untreated, 0 = no growth, -100 = all killed)
Conditions in all cases: 10 µM unless noted
NCI-H23 lung = tested on: NCI-H23 lung
NCI-H226 lung = tested on: NCI-H226 lung
NCI-H322M lung = tested on: NCI-H322M lung
HOP-62 NSCLC = tested on: HOP-62 NSCLC
NCI-H460 lung = tested on: NCI-H460 lung
HOP-92 NSCLC = tested on: HOP-92 NSCLC
NCI-H522 lung = tested on: NCI-H522 lung
A549/ATCC NSCLC = tested on: A549/ATCC NSCLC
786-0 renal = tested on: 786-0 renal
COLO 205 colon = tested on: COLO 205 colon
DU-145 prostate = tested on: DU-145 prostate
K-562 leukemia = tested on: K-562 leukemia
MALME-3M melanoma = tested on: MALME-3M melanoma
MDA-MB-231 breast = tested on: MDA-MB-231 breast
RXF 393 renal = tested on: RXF 393 renal
SF-268 CNS = tested on: SF-268 CNS
SF-295 CNS = tested on: SF-295 CNS
SF-539 CNS = tested on: SF-539 CNS
UACC-257 melanoma = tested on: UACC-257 melanoma
M14 melanoma = tested on: M14 melanoma

Structure (SMILES)	growth (NCI-H23 lung)	growth (NCI-H226 lung)	growth (NCI-H322M lung)	growth (HOP-62 NSCLC)	growth (NCI-H460 lung)	growth (HOP-92 NSCLC)	growth (NCI-H522 lung)	growth (A549/ATCC NSCLC)	growth (786-0 renal)	growth (COLO 205 colon)	growth (DU-145 prostate)	growth (K-562 leukemia)	growth (MALME-3M melanoma)	growth (MDA-MB-231 breast) [%]	growth (RXF 393 renal)	growth (SF-268 CNS)	growth (SF-295 CNS)	growth (SF-539 CNS)	growth (UACC-257 melanoma)	growth (M14 melanoma)
COc1ccc(/C(Cl)=N/N=C(\Cl)c2cc(OC)c(OC)c(OC)c2)cc1OC(C)=O	99.2%	95.3%	95.1%	87.5%	97.4%	77.3%	50.2%	86.5%	102%	98.9%	95.3%	97.3%	93.6%	97.8	101%	95.3%	102%	93.3%	84.6%	107%
C[C@H]1C=C(C[C@@H](O)CCCCCCCCCC[C@@H](O)[C@H]2CCC(=O)O2)C(=O)O1	95.5%	96.5%	94.2%	109%	113%	68%	73.3%	110%	96.8%	92.5%	112%	83.5%	122%	102	100%	115%	109%	92.5%	102%	101%
C=C1c2c(Cl)ccc(O)c2C(O)=C2C(=O)[C@]3(O)C(O)=C(C(N)=O)C(=O)[C@@H](N(C)C)[C@@H]3[C@@H](O)[C@H]12	8.01% (active)	42.7%	-2.1% (active)	9.39% (active)	4.63% (active)	-37.3% (active)	11.6%	9.74% (active)	8.22% (active)	22.5%	21.9%	3.66% (active)	-15% (active)	11	12.4%	11.8%	-4.14% (active)	5.14% (active)	-4.26% (active)	9.22% (active)
COc1ccc(-n2c(-c3ccc(NC(=O)CCCl)cc3)nnc2-c2cc(OC)c(OC)c(OC)c2)cc1	54.8%	68.8%	59.4%	54.8%	7.54% (active)	46.1%	43.8%	30.2%	75.4%	8.54% (active)	22.7%	49.8%	71.4%	53.2	8.38% (active)	78.6%	53.1%	41.5%	52.1%	59.5%
O=C(COc1ccc(Cl)cc1)N1CCN(Cc2ccc3c(c2)OCO3)CC1	89.8%	101%	105%	101%	107%	81.1%	93.8%	96.3%	101%	96.1%	113%	84.8%	98.4%	87.2	109%	95.9%	95.4%	104%	103%	111%
O=C(N/N=C1\SCC(=O)N1c1ccccc1)c1cc(-c2cc3ccccc3o2)nn1-c1ccccc1	44.8%	118%	102%	101%	121%	50.9%	106%	110%	102%	132%	109%	90.6%	94%	91.9	101%	103%	104%	104%	107%	110%
CCCC(C)(C)COC(=O)c1cccc(N)c1	103%	87.8%	80.9%	92.5%	108%	85%	60.6%	89.7%	93.6%	110%	106%	87%	92%	106	123%	97.7%	101%	103%	83.3%	99.4%
CC(/C=C/C=C(\C)[C@H](O)[C@H](C)C(=O)O[C@H]1C[C@H](C)C=C2C=C[C@@]3(C)O[C@@H](O)CC(=O)[C@]3(C)[C@H]21)=C\C=C\C(=O)O	-6.25% (active)	-3.28% (active)	4.63% (active)	-3.68% (active)	2.9% (active)	-14.2% (active)	-11.8% (active)	3.63% (active)	1.96% (active)	-55.9% (active)	4.82% (active)	5.89% (active)	-57% (active)	19.8	-49.5% (active)	7.59% (active)	2.34% (active)	-15.9% (active)	2.06% (active)	-51.3% (active)
CC(=O)N[C@@H](CNC(=O)c1cc(NC(=O)c2cc(NC(=O)c3cc(NC(=O)c4nccn4C)cn3C)cn2C)cn1C)CC(=O)Nc1cn(C)c(C(=O)Nc2cc(C(=O)Nc3cc(C(=O)Nc4cc(C(=O)NCCCN(C)CCCNC(=O)c5cccc(C(=O)O)c5)n(C)c4)n(C)c3)n(C)c2)n1	89.9%	58.4%	57%	91.6%	10.6%	106%	39%	-10.7% (active)	82.7%	45.1%	53.3%	105%	122%	113	97.6%	95.9%	47.8%	107%	113%	89.9%
CCOc1ccc(NC2=C(Cl)C(=O)c3ccccc3C2=O)cc1	39.6%	101%	105%	95.1%	97.9%	78.6%	62.7%	97%	94.7%	108%	102%	-2.3% (active)	108%	80.2	105%	94.2%	94.3%	90.9%	97.6%	68%
CCCCCC/C=N/Nc1ccc([N+](=O)[O-])cn1	98.3%	99.1%	98.7%	87.8%	112%	104%	78.2%	90.6%	94.7%	98%	103%	96.7%	98.1%	98.7	104%	103%	95.3%	93.7%	88.7%	90.4%
CCNc1cc(S(=O)(=O)O)ccc1C	103%	103%	112%	90.8%	112%	104%	93.3%	81.3%	99.8%	92.8%	108%	102%	106%	102	110%	113%	101%	102%	83.2%	106%
COc1cc(Br)c(-c2nc(-c3ccccc3)c(-c3ccccc3)n2Cc2ccccc2)cc1OC	46.8%	70.4%	75.1%	91.8%	48.9%	45.7%	39.6%	37%	67.9%	30.2%	72.6%	31.5%	57.8%	71.2	72.2%	67.9%	34.5%	76%	59.2%	53.1%
O=C(O)c1ccccc1C(=O)c1ccc(I)cc1	102%	101%	104%	88.7%	105%	78.3%	75.5%	98.4%	99%	103%	109%	104%	98.3%	110	108%	106%	102%	98.9%	117%	98.2%
CC12CCC3C(CCC4CC(O)CCC43C)C1C/C(=C/O)C(=O)O2 (stereo not given)	98.7%	96.6%	107%	99.1%	110%	99.6%	84.2%	100%	111%	105%	108%	102%	134%	106	99.8%	101%	105%	113%	92.6%	105%
